Bioassay records (PubChem)
VP16 counter: VP16 counterscreen qHTS for inhibitors of ROR gamma transcriptional activity. Drosophila S2 Gal4-VP16 UAS-luciferase, luminescence, 20 h. Potency, µM (series often up to 53.6 µM), actives largely listed as inhibitors. hit rate 3.5% among 310,000. AID 2546, 2010;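 further: Gal4-VP16 expression switched on by copper sulfate through the metallothionein promoter; nearly all actives have a fitted effect of over 50% in size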
TRPV1 agonist: HTS Assay for Compounds that Act as Agonists of the Vanilloid Receptor 1; Transient receptor potential cation channel subfamily V member 1 (Homo sapiens), Q8NER1; TRPV1-expressing cells, Fluo-8 calcium influx, agonist mode; activation, % at 8.33 µM; hit rate 0.19% among 320,000; AID 540275, 2011; in the data active means activation above about 80%; inconclusive means between about 30% and that limit
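Fluo-8 calcium influx in TRPV1-expressing cells, kinetic read (ex 480/em 520 nm). Compound added and read 3 min for agonist activity, followed by capsaicin at EC20 final and 2 min further read for enhancement.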
RORgamma inh: qHTS for inhibitors of ROR gamma transcriptional activity | hit rate 5.4% among 310,000 | Potency, µM (top dose mostly 53.6 µM), most hits filed as inhibitors | AID 2551, 2010 | Drosophila S2 Gal4-RORgamma UAS-luciferase reporter, 20 h | Nuclear receptor ROR-gamma (Mus musculus), P51450; further: nearly all actives have a fitted effect of over 60% in size
Target sequence (P51450 whole entry, looked up, the tested form may be a part): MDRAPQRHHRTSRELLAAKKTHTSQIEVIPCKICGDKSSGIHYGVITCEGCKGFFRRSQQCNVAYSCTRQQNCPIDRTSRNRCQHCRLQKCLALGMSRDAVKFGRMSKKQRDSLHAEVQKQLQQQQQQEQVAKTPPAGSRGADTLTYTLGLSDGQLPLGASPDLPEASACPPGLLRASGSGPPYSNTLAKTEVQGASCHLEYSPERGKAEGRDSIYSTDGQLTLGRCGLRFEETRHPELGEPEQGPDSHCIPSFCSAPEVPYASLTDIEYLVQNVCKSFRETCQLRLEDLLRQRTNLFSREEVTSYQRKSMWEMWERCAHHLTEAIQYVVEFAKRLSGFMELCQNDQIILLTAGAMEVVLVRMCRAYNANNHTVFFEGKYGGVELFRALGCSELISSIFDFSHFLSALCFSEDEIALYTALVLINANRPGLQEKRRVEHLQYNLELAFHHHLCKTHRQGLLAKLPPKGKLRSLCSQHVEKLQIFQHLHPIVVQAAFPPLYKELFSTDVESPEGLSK
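A Gal4/UAS one-hybrid system in insect cells: metallothionein-promoter Gal4–ROR gamma fusion plus Photinus luciferase reporter. Copper sulfate 700 uM final, 20 hr ambient incubation, luminescent detection after 10 min with reagent.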
uPA generation: qHTS for Inhibitors of Cell Surface uPA Generation | hit rate 0.31% among 330,000 | Potency, µM (highest dose often 38.3 µM), usual class: inhibitors | cell surface uPA generation assay, qHTS; active means well fitted inhibition curve with a large enough effect; inconclusive means small, poorly fitted or top-dose-only effect; inactive means no such curve, though single readings can be large or run the other way; tested in mouse RAW 264.7 cells; further: nearly all actives have a fitted effect of over 55% in size
TRPV1 potentiator: HTS Assay for Compounds that Act as Potentiators of the Vanilloid Receptor 1; potentiation, % at 8.33 µM; TRPV1-expressing cells, Fluo-8 calcium influx, capsaicin EC20 potentiation; Transient receptor potential cation channel subfamily V member 1 (Homo sapiens), Q8NER1; hit rate 0.02% among 320,000; in the data active means potentiation above about 80%; inconclusive means between about 30% and that limit
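TRPV1-expressing cells were cultured overnight at 35.5C and loaded with Fluo-8 calcium dye for 40 to 90 min at room temperature. After a 10 s baseline, compound was added and calcium influx was read kinetically for 3 min (ex 480/em 520 nm).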
Each line names hits and unclear results; the compound was inactive in the other large screens. In the library only some 5.8% were active in any assay of this set; here they are far more common. Unless noted, the call rests on the fitted dose curve; in most records, active means well fitted curve in the direction sought with a large enough effect; inconclusive means small, poorly fitted or top-dose-only effect, or another doubt; inactive means no such curve, though single readings can be large; an effect the other way counts as inactive or inconclusive.

CC(C)(CCc1ccccn1)C(=O)CCCc1ccccn1	none (no result: VP16 counter, TRPV1 agonist, RORgamma inh, TRPV1 potentiator)
CCn1c(CCn2c3ccccc3c3ccccc32)n[nH]c1=S	VP16 counter 6.3µM, RORgamma inh 5.6µM
Cc1cc(C)n(Cc2ccc(C(=O)N/N=C/c3ccc(-c4ccc([N+](=O)[O-])cc4)o3)o2)n1	VP16 counter 6.3µM, RORgamma inh 8.9µM
COc1ccc(O)c(-c2cc(-c3ccccc3Cl)[nH]n2)c1	VP16 counter inconclusive, RORgamma inh inconclusive
C#CC[N+](C)(C)CCCCCCCCCCCC	VP16 counter 11.2µM, RORgamma inh inconclusive
Cc1cc(N2CCN(c3ccc([N+](=O)[O-])c4cccnc34)CC2)c2ccccc2n1	VP16 counter 7.1µM, RORgamma inh 13µM
Cc1cccc(-n2c(-c3ccc(Br)o3)n[nH]c2=S)c1	none (no result: VP16 counter, TRPV1 agonist, RORgamma inh, TRPV1 potentiator)
O=C(COc1ccc(C(=O)O)cc1)Nc1cccc(C(F)(F)F)c1	RORgamma inh inconclusive
Cc1nc(-c2ccc(NC(=O)c3ccccc3)cc2)cs1	uPA generation 2.2µM
COc1ccc(Cl)cc1NC(=S)NCCC(c1ccccc1)c1ccccc1	VP16 counter 4.5µM, RORgamma inh 7.1µM
CCOC(=O)c1nn(-c2ccccc2)c(C(=O)OCC)c1N	RORgamma inh 1.3µM
COc1cc(C(=O)N/N=C(\C)Cn2nc([N+](=O)[O-])cc2C)ccc1O	RORgamma inh inconclusive
O=C(CSc1nnc(CNC(=O)c2ccco2)o1)Nc1nc2ccccc2s1	VP16 counter 10µM, RORgamma inh 2.51µM, TRPV1 potentiator inconclusive
CCOC(=O)c1oc2cccc(OCC(O)CNC(C)C)c2c1C (stereo unspecified)	VP16 counter 16µM (no result: uPA generation)
O=C(NCC(c1ccco1)N1CCc2ccccc21)C(=O)Nc1ccccc1F (stereo unspecified)	uPA generation inconclusive (no result: VP16 counter, RORgamma inh)
Cc1cc(SCNC(=O)c2ccccc2)nc(C(C)C)n1	VP16 counter inconclusive, RORgamma inh 13µM
CCOC(=O)c1csc(NC(=O)c2cc(-c3ccccn3)nc3ccccc23)n1	none (no result: VP16 counter, TRPV1 agonist, RORgamma inh, TRPV1 potentiator)
CC(c1nnc(SCC(=O)c2c(N)n(C3CC3)c(=O)[nH]c2=O)n1-c1ccc(F)cc1)N(C)C (stereo unspecified)	none (no result: VP16 counter, RORgamma inh)
O=C(NC(=S)Nc1nc2c(s1)CCCC2)c1ccc(C(=O)c2ccccc2)cc1	VP16 counter inconclusive, RORgamma inh inconclusive
Nc1ccc2c(c1)Nc1ccccc1CC2	none
COc1ccccc1CCNC(=O)/C(=C/c1cccnc1)NC(=O)c1ccccc1	none
C=CCn1c(O)c(N=NC(=S)Nc2cccc(OC)c2)c2ccccc21	VP16 counter 2.51µM, RORgamma inh 0.794µM
Cc1cccc(Nc2c3c(nc4ccccc24)CCC3)c1	VP16 counter inconclusive, RORgamma inh 7.1µM (no result: TRPV1 agonist, TRPV1 potentiator)
O=C(Nc1ccncc1)c1ccc2c(c1)C(=O)N(C1CCCCC1)C2=O	VP16 counter 11µM, TRPV1 agonist inconclusive, RORgamma inh inconclusive
CC(c1ccncn1)N(C)Cc1nc(-c2ccc(C(F)(F)F)cc2)no1 (stereo unspecified)	VP16 counter 7.08µM, RORgamma inh 3.16µM
O=C(Cc1cccs1)Nc1nc2c(ccc3ccccc32)s1	VP16 counter inconclusive, TRPV1 agonist 81
CC(=O)c1ccccc1OC(=O)COc1ccc(Cl)cc1C	RORgamma inh inconclusive
C=CCNC(=S)N/N=C/c1ccc(N(CC)Cc2ccccc2)cc1	VP16 counter 0.708µM, RORgamma inh 0.501µM
CCCOCC(C)O (stereo unspecified)	none (no result: TRPV1 agonist, uPA generation, TRPV1 potentiator)
C#CC[N+](C)(C)CCCCCCCC	uPA generation inconclusive
C(#Cc1ccc2c(c1)COc1c3ccccc3nn1-2)c1ccccc1	none (no result: VP16 counter, RORgamma inh)
Cc1ccnc(NC(=O)Nc2ccc(Br)cc2Cl)c1	none
COc1ccc(C(=O)NC(=S)N(Cc2ccccc2)Cc2ccccc2)cc1	VP16 counter 0.562µM, RORgamma inh 0.159µM
CCN(CC)CCCCCC(=O)Nc1ccccc1C(=O)Nc1ccccc1	none
COc1ccc(NC(=O)c2cccc([N+](=O)[O-])c2)cc1	TRPV1 potentiator inconclusive
Cc1nc(Nc2nc3ccccc3o2)nc(C)c1C	VP16 counter inconclusive, RORgamma inh 11.2µM
Cc1ccc(-n2cc(CN3CCC(CO)(Cc4cccc(C(F)(F)F)c4)CC3)cn2)cc1	VP16 counter inconclusive, RORgamma inh 18µM
NNC(=O)COc1cccc(C(F)(F)F)c1	RORgamma inh 8.9µM
CCn1ccnc1CN(C)Cc1nc(Cc2cccc(C(F)(F)F)c2)no1	VP16 counter inconclusive, RORgamma inh 17.8µM
Cc1ccccc1/C=N/Nc1nc2ccccc2[nH]1	TRPV1 agonist inconclusive, RORgamma inh 7.1µM
CC1CCN(c2ccc(NC(=S)NC(=O)c3ccco3)cc2)CC1	VP16 counter 7.08µM, RORgamma inh 3.16µM
CCOC(=O)c1ccc(NC(=S)N2CCSC2c2c(F)cc(F)cc2F)cc1 (stereo unspecified)	VP16 counter inconclusive, RORgamma inh 13µM
COc1ccc(CC(=O)Nc2nnc(SCC(=O)NCc3ccco3)s2)cc1OC	none
COCCn1c(=O)c(CCc2ccccc2)nc2cnc(N3CCN(C)CC3)nc21	none (no result: TRPV1 agonist, uPA generation, TRPV1 potentiator)
Cc1ccc(C2CC(c3ccc(Cl)cc3)=NNC2=O)cc1 (stereo unspecified)	VP16 counter 14µM, RORgamma inh inconclusive
CC(C)C[C@H](NC(=O)c1nc[nH]c1C(=O)NCCCCCNC(=O)OC(C)(C)C)C(=O)OC(C)(C)C	VP16 counter 7.1µM, TRPV1 agonist inconclusive, RORgamma inh 3.2µM
COC(=O)c1c(NC(=O)C(Cl)Cl)sc2c1C(C(=O)OC)CC2 (stereo unspecified)	VP16 counter 7.9µM, RORgamma inh 4µM (no result: TRPV1 agonist, TRPV1 potentiator)
COC(=O)CC1C(C)(C)C(=O)C2CC3=C4CC(=O)OC(c5ccoc5)[C@]4(C)CCC3[C@@]1(C)C2=O (stereo partly specified)	none (no result: TRPV1 agonist, uPA generation, TRPV1 potentiator)
CCOC(=O)[C@H]1[C@H]2COc3ccc(OC)cc3[C@@H]2N2C(=O)c3cc(F)c(F)cc3NC(=O)[C@@]12C	TRPV1 agonist 92.4, TRPV1 potentiator inconclusive (no result: VP16 counter, RORgamma inh)
COc1ccc(C(=O)Oc2cccc(/C=N/NC(N)=S)c2)cc1	VP16 counter 10µM, RORgamma inh 16µM
C/C(=N\Nc1ccccn1)c1ccc(OC(F)F)cc1	VP16 counter inconclusive, TRPV1 agonist inconclusive, RORgamma inh 14.1µM
O=C(NC1=NCCS1)c1cc(-c2ccc(-c3ccccc3)cc2)nc2ccccc12	VP16 counter 5µM, RORgamma inh 3.5µM, TRPV1 potentiator inconclusive
Cc1nn2c([nH]c(=O)c3ccccc32)c1C=O	VP16 counter 11µM, RORgamma inh 4.5µM (no result: uPA generation)
COc1ccc(S(=O)(=O)Nc2ccc(-n3cccc3)cc2)cc1	VP16 counter 11.2µM, RORgamma inh 11.2µM
